PubChem BioAssay (NCI)
This is part of a sample that, as a whole, favours compounds with a hit. Of some 83,000 tested, about 20% had one in any assay.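 Assay: single dose, 48 h. Readout: percent growth (0 = no net growth; negative = cell death). Active: <10.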 Unmarked numbers belong to inactive results. Activity calls are given as the source filed them.

Assays:
Experiment in all cases: NCI-60 one-dose screen, 48 h (100 = growth as untreated, 0 = no growth, -100 = all killed)
Details in all cases: 10 µM
NCI-H23 lung = tested on: NCI-H23 lung
NCI-H226 lung = tested on: NCI-H226 lung
NCI-H322M lung = tested on: NCI-H322M lung
HOP-62 NSCLC = tested on: HOP-62 NSCLC
NCI-H460 lung = tested on: NCI-H460 lung
HOP-92 NSCLC = tested on: HOP-92 NSCLC
NCI-H522 lung = tested on: NCI-H522 lung
A549/ATCC NSCLC = tested on: A549/ATCC NSCLC
786-0 renal = tested on: 786-0 renal
COLO 205 colon = tested on: COLO 205 colon
DU-145 prostate = tested on: DU-145 prostate
K-562 leukemia = tested on: K-562 leukemia
MALME-3M melanoma = tested on: MALME-3M melanoma
MDA-MB-231 breast = tested on: MDA-MB-231 breast
RXF 393 renal = tested on: RXF 393 renal
SF-268 CNS = tested on: SF-268 CNS
SF-295 CNS = tested on: SF-295 CNS
SF-539 CNS = tested on: SF-539 CNS
UACC-257 melanoma = tested on: UACC-257 melanoma
M14 melanoma = tested on: M14 melanoma

Row | Structure (SMILES) | growth (NCI-H23 lung) | growth (NCI-H226 lung) | growth (NCI-H322M lung) | growth (HOP-62 NSCLC) | growth (NCI-H460 lung) | growth (HOP-92 NSCLC) | growth (NCI-H522 lung) | growth (A549/ATCC NSCLC) | growth (786-0 renal) | growth (COLO 205 colon) | growth (DU-145 prostate) | growth (K-562 leukemia) | growth (MALME-3M melanoma) | growth (MDA-MB-231 breast) | growth (RXF 393 renal) | growth (SF-268 CNS) | growth (SF-295 CNS) | growth (SF-539 CNS) | growth (UACC-257 melanoma) | growth (M14 melanoma)
1 | COc1ccc(C2C=C(c3ccc(Cl)c(Cl)c3)N=C3SC(C)=CN32)cc1OC (stereo not drawn) | 64% | 79.7% | 71.7% | 82.3% | 70.2% | 47.2% | 57.9% | 58.6% | 78.8% | 72.1% | 83.6% | 59.5% | 87.3% | 46.1% | 66.4% | 63.2% | 42.5% | 90.7% | 79.7% | 71%
2 | O=C(N/N=c1/ccoc2cccnc12)N1CCN(c2ncccn2)CC1 | 26.4% | 37.6% | 39.1% | 24.5% | 15.2% | 64.2% | 9.96% (active) | 17.6% | 40.4% | 4.3% (active) | 50.5% | 9.99% (active) | 55.5% | 40% | 66.8% | 37.3% | 15.9% | 45.3% | 5.91% (active) | 14.5%
3 | Cc1cc(C)c2nc(C)c(C)[n+]([O-])c2c1 | 97.1% | 103% | 94.7% | 73.4% | 115% | 93.4% | 85.2% | 68.6% | 103% | 111% | 110% | 89.2% | 95.6% | 118% | 114% | 106% | 101% | 97.2% | 84.8% | 102%
4 | O=C(Nc1cccc(F)c1)Nc1cccc(Cl)c1 | 89.8% | 102% | 94.8% | 99.6% | 56% | 76.7% | 90.5% | 74.7% | 94.2% | 93.6% | 65.8% | 10.9% | 84.6% | 80.7% | 104% | 80.4% | 92.7% | 105% | 87.7% | 100%
5 | O=C(Nc1ccc(CN2CCOCC2)cc1)c1ccc(-c2cc(Cl)ccc2Cl)o1 | 82.7% | 72.5% | 51.4% | 71.4% | 5.58% (active) | 19.2% | 66.7% | 57.3% | 63% | -82.1% (active) | 75.4% | -23.7% (active) | -53.4% (active) | 9.54% (active) | 38.4% | 57.8% | 57.6% | 88.3% | 49.4% | -44.2% (active)
6 | COc1cc(-c2c(C#N)c(N)n3c(nc4ccccc43)c2C#N)cc(Br)c1OC | 59.2% | 27.8% | 70.9% | 74.5% | 28.4% | -20.7% (active) | 39.8% | 4.73% (active) | 22.2% | 55.1% | 39.1% | 54.6% | 7.41% (active) | 12.6% | -9.32% (active) | 64% | 66% | 41.2% | 54% | 76%
7 | Oc1ccc(/C=N\Nc2ccccn2)c(O)c1 | 1.98% (active) | 41.7% | -5.61% (active) | 2.96% (active) | 3.15% (active) | 38.1% | 23.7% | 26.6% | -13.2% (active) | 69.1% | 11.1% | 24.3% |  | 37.8% | 28.5% | 16.4% | -4.28% (active) | -0.82% (active) | 30.3% | -36.2% (active)
8 | Cc1ccc(S(=O)(=O)Oc2ccccc2-c2ccccc2)cc1 | 47.2% | 53.5% | 47.9% | 42% | 9.27% (active) | 33% | 15% | 42.4% | 38.4% | 8.93% (active) | 34% | 15.3% |  | 55.9% | 28.9% | 42.5% | 8.37% (active) | 8.87% (active) | 54.4% | 6.11% (active)
